mHTT-CaM PPI inh – mHTT-calmodulin interaction abrogation; P42858; AlphaScreen His-mHTT/GST-CaM binding, luminescence; inhibition, % at 15 µM; actives 3.6% (n = 190,000);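 note: 0% = both proteins with DMSO and 100% = one protein alone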
Pf apPOL block – Pf-apPOL DNA polymerase inhibition; Recombinant Pf-apPOL, molecular beacon fluorescence, 1.5 h; inhibition, % at 10 µM; actives 0.25% (n = 210,000)
Active calls of the source: *; x = no result given. Rows were chosen to be rich in hits. Some 3.6% of all compounds tested hit in one or more screens of this group. Cut-off read from the data, not from the text of the source: active = inhibition above about 50%; inactive = the rest.

SMILES	mHTT-CaM PPI inh	Pf apPOL block
O=c1c2ccc([N+](=O)[O-])cc2nc2n1CC(Cl)CCC2 (stereo unspecified)	1	-3
COc1cccc(C(=O)N2CCN(c3nc4ccncc4n(CC(C)C)c3=O)CC2)c1	5	8
COc1cccc2cc(-c3cc(=O)oc4cc(OCC(C)=O)ccc34)c(=O)oc12	5	-9
O=C(CCN1CCCCC1)Nc1c(-c2ccccc2)c2cc(Br)ccc2[nH]c1=O	99*	-9
CN(CC(=O)Nc1ccc2c(c1)OCCO2)S(=O)(=O)c1ccc(Br)cc1	-8	-3
CC(Oc1ccccc1F)C(=O)NCCN1CCCCC1 (stereo unspecified)	-1	-3
COc1ccc(OCC(=O)N2CCC(n3nc(-c4ccsc4)ccc3=O)CC2)cc1	88*	-2
Cc1ccc(-c2ccc(CN3C(C(C)C)C(=O)N(Cc4cn(CCC5OCCO5)nn4)CCS3(=O)=O)cc2)c(C)c1 (stereo unspecified)	74*	-3
Cc1nc(CC(=O)Nc2ccc(F)c(F)c2)cs1	3	-4
Cc1cccc(CNC(=O)c2nn(C)c3c2CN(C(=O)C2CCC2)CC3)c1	37	-10
CCCC(=O)N1CCC2(CC1)CC(=O)c1ccccc1O2	-3	-6
O=C(NC(/C=C/c1ccccc1)c1cc([N+](=O)[O-])c2cccnc2c1O)C1CCCCC1 (stereo unspecified)	30	10
Cc1ccc(C)c(NC(=O)c2ccc(Cn3cncn3)cc2)c1	0	-6
O=C(NC1CCCCCC1)C1CCCN(c2cn[nH]c(=O)c2)C1 (stereo unspecified)	-6	-1
COc1ccc2cc(C(=O)NC(C)=O)c(=Nc3ccc(C#N)cc3)oc2c1	0	65*
CC(NC(=O)C(=O)Nc1ccccc1)c1ccccc1 (stereo unspecified)	0	-11
COc1ccc(C)cc1NC(=O)N1CC2CCCN2c2ccccc21 (stereo unspecified)	83*	0
CCN(CC)Cc1c(O)ccc2c1OC(=Cc1ccc(C)cc1)C2=O	6	-22
COc1ccc(C=Nc2cccc(N=Cc3ccc(OC)c(OC)c3)c2)cc1OC	74*	-4
CC(=O)NC1=NN(C(C)=O)C(c2ccc(OCc3ccccc3)cc2)S1 (stereo unspecified)	68*	-3
COc1cc(OC)c(OC)cc1C=C1Oc2c(ccc3c2CN(Cc2ccccn2)CO3)C1=O	97*	-52
CCCN1CCN(c2ncc3c(n2)CCN(Cc2cccc(C)c2)C3)CC1	13	-7
COCCNC(=O)c1cnn2c(C)c(Cc3c(C)cc(C)cc3C)c(C)nc12	33	-10
Cc1nnc2cc(N3CCN(Cc4csc5c4CCCC5)CC3)cnn12	28	3
COc1ccc(-c2csc3c(=O)n(CC(=O)NCc4ccco4)cnc23)cc1	20	0
SMILES	mHTT-CaM PPI inh	Pf apPOL block
Cc1cc(C(=O)Nc2ccc3nc(N4CCN(C)CC4)sc3c2)on1	-19	-7
Cc1ccc(Cl)c(OCC(O)Cn2c(C)nc3ccccc32)c1 (stereo unspecified)	10	-7
CC(=O)NC1=NN(C(C)=O)C(C)(c2ccc([N+](=O)[O-])o2)S1 (stereo unspecified)	3	0
CC(C)C[C@@H](COc1ccccc1)N1CCN(CCc2ccccc2)CCC1=O	84*	-10
COc1ccc(C(=O)Nc2c3c(nn2-c2cccc(C)c2)CSC3)cc1	35	-8
Cc1cccc(-c2nnc(C)c(N3CCC(C)CC3)n2)c1	42	-1
COc1cccc(C=C2Oc3cc(OCC(=O)N4CCCCC4)ccc3C2=O)c1OC	20	-3
Fc1cccc(CN2CCc3nc(N4CCN(c5ncccn5)CC4)ncc3C2)c1	100*	-3
Cc1ccc(C2C3=C(NCCN=C3c3ccccc3)C(=O)N2c2ccccc2)cc1 (stereo unspecified)	80*	4
Cc1[nH]nc2nc(SCC(=O)NCC3CCCO3)n(-c3ccc(Br)cc3)c(=N)c12 (stereo unspecified)	52*	-6
c1ccc2ncc(-c3ccc4ccccc4n3)cc2c1	-12	0
O=[N+]([O-])c1cc(Br)c2nsnc2c1N1CCCCCC1	51*	x
COc1ccc(NS(=O)(=O)c2cc3c(s2)CCN(C(=O)C2CC2)C3)cc1F	9	-1
Cc1[nH]c2ccccc2c1CCNC(=O)/C(=C/c1ccc2c(c1)OCO2)NC(=O)c1ccccc1	75*	-8
Cc1cc(O)c2c(c1)OC(=Cc1ccc(Br)cc1)C2=O	43	-14
Cc1ccc(C2C3CN(Cc4ccccc4)CC=C3C(C(=O)O)=C(N)C2(C#N)C#N)o1 (stereo unspecified)	52*	1
COc1ccc(C(O)Cn2c(=N)n(Cc3ccccc3)c3ccccc32)cc1 (stereo unspecified)	0	1
CN1CCN(Cc2cc([N+](=O)[O-])c(O)c3ncccc23)CC1	100*	3
Cc1ccc(-c2ccc(CN3C(CC(C)C)C(=O)N(Cc4cn(Cc5ccco5)nn4)CCS3(=O)=O)cc2)cc1 (stereo unspecified)	38	-5
NNc1ncc(Cl)cc1Cl	100*	-30
Cn1c(C2CCN(C(=O)c3ccco3)C2)nc2cccnc21 (stereo unspecified)	-2	3
N#CC1=C(N)Oc2[nH]c(=O)[nH]c(=O)c2C1c1cccc(F)c1 (stereo unspecified)	-1	-8
COc1ccc(Br)cc1/C=C1/C(=O)N(c2ccccc2)N=C1C	7	-1
COC(=O)Nc1c(-c2cccc(F)c2)n[nH]c1C1CC1	0	-8
Cc1nccn1C(C)CC(=O)O (stereo unspecified)	-5	x
SMILES	mHTT-CaM PPI inh	Pf apPOL block
ICC1CSc2nncn21 (stereo unspecified)	-4	-4
O=C1NN(c2ccccc2)C(=O)/C1=C/c1ccc(-c2cccc(Cl)c2)o1	23	5
CC1=Nc2cc(C(=O)NCCCN3CCC(C)CC3)ccc2Sc2ccc(Cl)cc21	53*	-16
CC(=O)N(CCN1CCOCC1)c1nc2c(C)cc(Cl)cc2s1	10	-1
COc1ccccc1N1C(=N)S/C(=C\c2ccc(Br)c([N+](=O)[O-])c2)C1=O	57*	-8
Cc1ccc(C)c(N2CCN(C(=O)c3ccc4c(c3)nc3n4CCCC3)CC2)c1	84*	-5
CC(=O)Nc1nc(-c2cc3cc(Cl)cc(Cl)c3oc2=O)cs1	3	98*
Cc1ccc(-n2cc(/C=C(\C#N)c3nc4ccccc4[nH]3)cn2)cc1C	6	2
COCCn1cc2c3c(cccc31)CN(C(=O)Cc1cccc(F)c1)CC2	40	-1
CN(C)C=Cc1ccnc(-c2cc(C=CN(C)C)ccn2)c1	x	66*
CCc1cccc(C)c1NC(=O)COc1cc(C)ccc1C(C)C	-8	-2
COc1ccc(C(=O)N2CC3CC2CC3NS(=O)(=O)c2cccnc2)c(C)c1 (stereo unspecified)	-6	-8
COc1cc(C=Nc2ccc(Nc3ccccc3)cc2)c([N+](=O)[O-])cc1OC	96*	0
CC(C)C(=O)Nc1cccc(I)c1	-1	8
CCNC(=O)c1cc(S(=O)(=O)N2CCOCC2)ccc1Cl	0	-10

Source: PubChem BioAssay
